Most compounds without a hit are left out; they make up all but 2.7% or so of the library.
Mcl1 Bid PPI – disrupts binding of human Mcl-1 to Bid peptide; Q07820; TR-FRET Mcl-1/Bid-Dy647 peptide binding, 1536-well; inhibition, % at 21.7 µM; hit rate 0.97% among 220,000;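 active means compounds that cut the binding signal by more than half at the single screening dose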;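 further: His-tagged Mcl-1 with europium anti-His antibody binding Bid BH3 peptide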
eIF4E-4G inh – inhibitors of eIF4E and eIF4G interaction in translation initiation; AID 782; hit rate 0.37% among 220,000; P63073+Q04637; inhibition, % at 21.7 µM; TR-FRET eIF4E-eIF4GI(517-606) binding, 2 h;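 active means inhibition above about 30%, limit read from the data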
Bim-Mcl-1 – inhibitors of Bim-Mcl-1 interaction, human; Q07820; Bead-based flow cytometry, Bim peptide-Mcl-1 binding; inhibition, % at 10 µM; hit rate 0.1% among 190,000; AID 1009; in the data active means inhibition above about 40%
14-3-3 Bad inh – disrupts binding of bovine 14-3-3 zeta to phospho-Bad peptide; P63103; TR-FRET 14-3-3zeta/Dy647-pBad peptide displacement, 1 h; inhibition, % at 21.7 µM; hit rate 0.71% among 220,000;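 active means inhibition above about 70%, limit read from the data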
Target sequence (P63103 whole entry, looked up): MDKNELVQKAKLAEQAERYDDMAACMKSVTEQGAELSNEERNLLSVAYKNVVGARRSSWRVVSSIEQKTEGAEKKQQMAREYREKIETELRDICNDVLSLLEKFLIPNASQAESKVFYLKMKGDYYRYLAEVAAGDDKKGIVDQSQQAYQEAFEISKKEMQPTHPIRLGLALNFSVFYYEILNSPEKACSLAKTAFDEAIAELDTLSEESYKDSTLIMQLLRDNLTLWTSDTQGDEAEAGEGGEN
Pf gamet viab – kills late stage P. falciparum gametocytes. inhibition, % at 10.9 µM. hit rate 0.065% among 150,000. AID 743093. P. falciparum stage V gametocytes, ATP luminescence, 24 h;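 active means inhibition above the mean plus 3 SD of compounds within the control limits, set per campaign, cut at about 38% in these data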
Mcl1 Noxa PPI – Mcl-1/Noxa interaction inhibition. TR-FRET Mcl-1/Noxa peptide binding, 2 h. Q07820. hit rate 1.5% among 220,000. inhibition, % at 21.7 µM. AID 1022;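 active means compounds that cut the protein-peptide binding signal by more than 50% relative to plate controls in a single-dose test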;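 further: His-tagged Mcl-1 with rhodamine Noxa BH3 peptide and terbium anti-His antibody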
A number is an active result; 0 = inactive; - = no result given; [ ] = remark or other dose.

SMILES	Mcl1 Bid PPI	eIF4E-4G inh	Bim-Mcl-1	14-3-3 Bad inh	Pf gamet viab	Mcl1 Noxa PPI
CCCCCC(=O)NC(=S)Nc1ccc2oc(=O)ccc2c1	0	0	0	0	0	56.3
CCCCC1=CC2=CC(=O)C(C)(OC(=O)c3cccs3)C(=O)C2=CO1 (configuration not stated)	-	-	-	-	0	-
Cc1ccc2[nH]c3c(c2c1)CN(C)CC3	0	0	0	75	-	0
O=c1cc(CO)oc(C(Nc2ccccn2)c2ccc(F)cc2)c1O (configuration not stated)	52	0	0	0	-	62
COc1ccc(C2C(C#N)=C(N)Oc3cc(O)ccc32)cc1OC (configuration not stated)	0	0	0	0	0	0
CCC(=O)N(CC)Cc1cc(=O)[nH]c2ccccc12	0	0	0	0	0	0
Cc1cc(C)c(NC(=O)c2sc3nc4c(cc3c2N)C(=O)CC(C)(C)C4)c(C)c1	0	0	0	0	0	0
C/C(=N\NC(=O)COc1ccc(C#N)cc1)c1ccccc1OC(F)F	0	0	49.0	0	0	0
O=C(c1ccco1)N1CCN(Cc2ccc(Cl)cc2)CC1	0	0	0	78	0	0
c1ccc(CNc2nc(-c3ccccc3)nc3ccccc23)cc1	-	-	-	-	0	-
Cc1sc(NC(=O)c2cc(-c3ccccc3)nc3ccccc23)c(C(N)=O)c1C	0	0	0	0	0	0
Cc1cccc(N2CC(c3nc4ccccc4[nH]3)CC2=O)c1 (configuration not stated)	0	0	0	0	0	0
CN(C)c1nc2ccccc2c(N)c1-c1ccccc1	0	0	0	77	-	0
S=c1[nH]nc(Cc2noc3ccccc23)n1-c1ccc(Cl)cc1	54	0	0	0	0	0
COc1cc(/C=N/N=C2/NC(=O)C(CC(=O)O)S2)ccc1OCc1ccc(Cl)cc1 (configuration not stated)	0	0	0	0	0	0
CC(O)c1nc2ccccc2n1C(C)c1ccccc1 (configuration not stated)	-	-	-	-	0	-
O=C(N/N=C/c1ccc2ncccc2c1)c1ccco1	0	0	0	0	0	52
Cc1sc2ncnc(N3CCCC(C)C3)c2c1C (configuration not stated)	0	0	0	0	0	0
CC1CC1C(=O)OCC(=O)Nc1ccc2[nH]c(=O)[nH]c2c1 (configuration not stated)	0	0	0	0	0	76
CCOC(=O)c1c(NC(=O)CSc2nnnn2-c2ccc(OC)cc2)sc(C)c1C	0	30	0	0	-	0
C/C(=N\NC(=O)Cc1c(C)[nH][nH]c1=O)c1cccc(Br)c1	0	97	-	0	0	0
Cc1ccc(/C=c2\sc3nc(-c4ccco4)nn3c2=O)o1	0	0	0	0	-	77.1
COC(=O)Nc1ccc(S(=O)(=O)NCCO)cc1	0	0	0	0	0	0
CCCC(c1nnnn1Cc1cccs1)N1CCN(C2CCCC2)CC1 (configuration not stated)	0	0	0	0	-	0
COc1cc(/C=C2/SC(=Nc3ccc(O)cc3)NC2=O)cc(OC)c1O	0	0	0	0	0	51
SMILES	Mcl1 Bid PPI	eIF4E-4G inh	Bim-Mcl-1	14-3-3 Bad inh	Pf gamet viab	Mcl1 Noxa PPI
N#Cc1c(-c2ccccc2)cc(-c2ccco2)c(C#N)c1N	0	0	0	0	-	74
CC(C)OC(=O)CSc1nnc2n1C(C)(C)Cc1ccccc1-2	0	-	0	-	0	0
CCOC(=O)N1CCC(N2CCN(S(=O)(=O)CC)CC2)CC1	0	0	0	71.8	-	0
CCCCCC(=O)Oc1cccc(N2C(=O)C3CCCCC3C2=O)c1 (configuration not stated)	0	0	0	0	0	0
CN1CCN(C2=C(Cl)C(=O)C(c3cnc(N4CCCCC4)s3)=C(Cl)C2=O)CC1	79.3	53.6[fluorescence artefact?]	0	82.5[fluorescence artefact?]	-	98.2
CCOc1cc(/C=N/Nc2ccc(C(=O)O)cc2)ccc1OC(=O)c1ccccc1C	0	0	-	0	0	56.3
CCN(CC)CCCN1C(=O)CSC1c1ccc([N+](=O)[O-])cc1 (configuration not stated)	0	0	0	0	0	0

Source: PubChem BioAssay (several laboratories)
